# Data reported in ChEMBL document CHEMBL4513216, “Probing the Open Global Health Chemical Diversity Library for Multistage-Active Starting Points for Next-Generation Antimalarials” (ACS Infect Dis, 2020).
# Screen size: about 69,000 compounds; about 8,600 (12%) showed an effect of 50% or more. The entries come from a sample that favours strong results as a whole.
# Tested on: Plasmodium berghei
# Assay: Screen against P. berghei liver stage (PbLuc), transformed with Luciferase, at 10uM
# Format: functional, HepG2
# Conditions: tested at 10 uM
row,SMILES,INHIBITION
1,NC(=O)C1CCN(C(=O)NCCOc2ccc3c(c2)CCC3)CC1,5.45%
2,Cc1ccc(N2CCCN(C(=O)CCc3nccs3)CC2)nn1,3.73%
3,O=C(O)CN1CCC(c2ccccc2)CC1,1.03%
4,Cc1cc2ccccc2n1CCC(=O)N1CCN(C)CC1C(N)=O (stereo not given),34.9%
5,CCOc1ccc(C(=O)N2C[C@@H]3CC[C@H]2CN(C)C3)cc1OCC,28%
6,Cc1cc(C(=O)N2CCCC2c2noc(C)n2)[nH]n1 (stereo not given),38.5%
7,O=C(c1ccco1)N1CC[C@@H](N2CCOCC2)[C@@H]1Cc1ccncc1,24.1%
8,CCN1CC(COC(C)(C)C)Oc2ccncc2S1(=O)=O (stereo not given),13.1%
9,c1cnc(-c2cnc(N3CCSCC3)nc2C2CC2)cn1,64.3%
10,CN(C)c1nccc(C2CCN(C(=O)CO)CC2)n1,-37%
11,O=C(CCN1C(=O)CCC1=O)Nc1ccc(Cl)cc1,67.2%
12,CN(CC(=O)N1CCc2[nH]c3ccc(F)cc3c2C1)CC1OCCO1,22.9%
13,CC(C)N1CCCN(c2nc(-c3cccnc3)nc3c2cnn3C)CC1,86.6%
14,COc1ccc(OC)c(NC(=O)c2c(C)cn(C)c2CC(=O)O)c1,29%
15,CCc1ccc(C(=O)N2CCC(c3nncn3CC)CC2)o1,28.1%
16,COc1cccc(S(=O)(=O)N2CCn3cnc(COCC4CC4)c3C2)c1,15.9%
17,CC(=O)N1Cc2ccccc2C[C@H]1C(=O)N(C)CCc1ccccn1,58.1%
18,CN(C)c1ncc(-c2ccc(C(N)=O)cc2)c(C2CNCCO2)n1 (stereo not given),-28.9%
19,c1csc(N2CCN(Cc3cc4n(n3)CCNC4)CC2)n1,-90.8%
20,NC(=O)COc1ccc(CN2CC[C@@]3(O)CCCC[C@H]3C2)cc1Cl,16.8%
21,Cc1ccc(C(=O)N2CCO[C@H]3[C@H](OCCN(C)C)CC[C@@H]32)o1,-26.1%
22,CS(=O)(=O)N1CCC2(CC1)CC(CC(=O)NCC1CC1)c1ccccc12 (stereo not given),3.69%
23,CNc1cccc(C2CCCN(C(=O)Cc3ccccc3)C2)n1 (stereo not given),81.2%
24,Cc1cc(C2CCCN2C(=O)c2cc3c(s2)CCC3)no1 (stereo not given),15.3%
25,CCC(=O)N1CCC(Cc2ccccc2-c2ccncc2)(C(N)=O)C1 (stereo not given),7.52%
26,COc1cccc(C(=O)N2CCN(C(=O)CCCc3cn[nH]c3)CC2)c1,65.6%
27,Cc1nc(C)c(C(=O)N2CCN(CCOc3ccccc3C)CC2)o1,66.3%
28,O=C(NCCc1cccc(Cl)c1)C1CCOCC1,27.7%
29,CN(C)c1cccc(C(=O)N2CCC(c3n[nH]c(C4CC4)n3)CC2)c1,13.3%
30,O=C(Cn1cccc1)NCC1CCN(Cc2cc3ccccc3[nH]2)C1 (stereo not given),46.7%
